The values that follow come from PubChem BioAssay AID1159580 (chemical genetic matrix, 2015).

The whole screen tested about 5,500 compounds, of which about 2,000 (36%) were called active. Another 18% or so got no clear call; they are omitted. This is one part of the list. Unmarked numbers belong to inactive results. Rule as the data show it: active = normalized growth mostly below about 0.91 (no sharp cut-off); inconclusive = no clear call, values can overlap the other calls; inactive = mostly above about 0.92.

This assay can be described thus: chemical genetic growth profiling, strain panel (AID 1159580).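 Also: tested at 20 µM; growth read once vehicle control cultures reached saturation at 30 °C; 1 = growth at the plate median or of vehicle wells; lower values mean less growth of the strain.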 The conditions noted are these: S. cerevisiae deletion strains, growth OD.
[1] abbreviates: locus YAL013W, strain DEP1, active compounds read low.
Where [2] appears, read: locus YDR150W, strain NUM1, active compounds read low.
Setting [3] is: locus YGR078C, strain PAC10, active compounds read low.
The mark [4] stands for this setting: locus YJR075W, strain HOC1, active compounds read low.
Setting [5] is: locus YMR307W, strain GAS1, active compounds read low.
Setting [6] is: locus YPL055C, strain LGE1, active compounds read low.

Consider `COc1cc2c(CCNC(C)=O)c[nH]c2cc1O`, for which the normalized growth under setting [1] was 1.02; the normalized growth (locus YAL040C, strain CLN3, active compounds read low) was 1.01; the normalized growth (locus YCL061C, strain MRC1 (second series), active compounds read low) was 1.01; the normalized growth under setting [2] was 1.01; the normalized growth (locus YDR363W, strain ESC2, active compounds read low) is 1.02; the normalized growth (locus YER002W, strain NOP16, active compounds read low) was 1.02. The normalized growth runs as follows: under setting [3], 1; under setting [4], 1.02; under setting [5], 1; (locus YNL128W, strain TEP1, active compounds read low) 1.02; (locus YNL175C, strain NOP13, active compounds read low) 0.998; (locus YNL197C, strain WHI3, active compounds read low) 1.02. Further, the normalized growth is, setting by setting: (locus YNL224C, strain SQS1, active compounds read low) 0.996; (locus YOR083W, strain WHI5 (second series), active compounds read low) 1; under setting [6], 1.02.

As to `CC(=O)NC(CCC(=O)O)C(=O)O` (stereo not drawn), the normalized growth was 0.985 under setting [1]; 0.966 (locus YBR229C, strain ROT2, active compounds read low); 0.984 (locus YCL061C, strain MRC1, active compounds read low); 0.96 (locus YDL101C, strain DUN1, active compounds read low); 0.974 under setting [2]; 0.975 (locus YEL061C, strain CIN8, active compounds read low). The normalized growth is 0.983 under setting [3]; 0.973 (locus YHR030C, strain SLT2, active compounds read low); 1.13 [resistant] (active) (locus YHR087W, strain rtc3, active compounds read low); 0.976 (locus YJR043C, strain POL32, active compounds read low); 0.99 under setting [4]; 0.99 (locus YKL190W, strain CNB1, active compounds read low). Also, the normalized growth (locus YLR039C, strain RIC1, active compounds read low) was 0.978; the normalized growth (locus YLR058C, strain SHM2 (second series), active compounds read low) was 0.981; the normalized growth (locus YLR085C, strain ARP6, active compounds read low) was 0.975; the normalized growth (locus YLR262C, strain YPT6, active compounds read low) was 1.01; the normalized growth (locus YML094W, strain GIM5, active compounds read low) is 0.981; the normalized growth (locus YMR219W, strain ESC1, active compounds read low) is 0.975. The normalized growth is, setting by setting: (locus YMR263W, strain SAP30, active compounds read low) 0.987; under setting [5], 1.1; (locus YNL153C, strain GIM3, active compounds read low) 0.978; (locus YNL298W, strain CLA4 (second series), active compounds read low) 0.984; (locus YNL322C, strain KRE1, active compounds read low) 0.984; (locus YNR030W, strain Alg12, active compounds read low) 1.02. Moreover, the normalized growth (locus YOL006C, strain TOP1, active compounds read low) is 0.964; the normalized growth under setting [6] was 1.03; the normalized growth (locus YPL241C, strain CIN2, active compounds read low) is 0.973; the normalized growth (locus YPR135W, strain CTF4, active compounds read low) is 0.969.
